The panel holds about 83,000 compounds, 20% with a hit somewhere; the sample as a whole holds those more often.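 Testing used 96-well plates and a 48-hour single-concentration exposure. Example: -40 means 40% of the starting cells died.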 Values without a mark were called inactive. Activity calls are given as the source filed them. Rule for the calls: active = growth percent below 10; inactive = the rest.
Tests used:
Experiment in all cases: NCI-60 one-dose screen, 48 h (100 = growth as untreated, 0 = no growth, -100 = all killed)
Details in all cases: 10 µM
SR leukemia = system: SR leukemia
RPMI-8226 leukemia = system: RPMI-8226 leukemia
OVCAR-8 ovarian = system: OVCAR-8 ovarian
OVCAR-5 ovarian = system: OVCAR-5 ovarian
OVCAR-4 ovarian = system: OVCAR-4 ovarian
SK-OV-3 ovarian = system: SK-OV-3 ovarian
IGROV1 ovarian = system: IGROV1 ovarian
OVCAR-3 ovarian = system: OVCAR-3 ovarian
HS 578T breast = system: HS 578T breast
NCI/ADR-RES ovarian = system: NCI/ADR-RES ovarian

Row | Compound | growth (SR leukemia) | growth (RPMI-8226 leukemia) | growth (OVCAR-8 ovarian) | growth (OVCAR-5 ovarian) | growth (OVCAR-4 ovarian) | growth (SK-OV-3 ovarian) | growth (IGROV1 ovarian) | growth (OVCAR-3 ovarian) | growth (HS 578T breast) | growth (NCI/ADR-RES ovarian)
1 | CCOC(=O)Nc1cc2c(c(N)n1)N=C(c1ccccc1)CO2 | 6.89% (active) | 29.3% | 14.5% | 57.4% | 49.4% | 22.8% | 25.2% | -28.2% (active) | 50.1% | 13.4%
2 | CC(=O)NC(N)=S | 90.4% | 103% | 104% | 116% | 111% | 118% | 121% | 119% | 115% | 110%
3 | CC(=O)OCC1CCCO1 (stereo not given) | 102% | 119% | 110% | 110% | 102% | 92% | 113% | 114% | 94.2% | 105%
4 | CC1CC(O)C2C3(C)CCCC2(COC3=O)C12CCC1(CCOC1=O)O2 (stereo not given) | 114% | 117% | 127% | 104% | 103% | 105% | 113% |  | 99% | 111%
5 | c1ncc2[nH]cnc2n1 | 100% | 91.9% | 95.6% | 96.7% | 110% | 90.8% | 92% | 110% | 114% | 104%
6 | CC(C)OC(C(=O)O)c1ccccc1 (stereo not given) | 125% | 105% | 109% | 97.1% | 96.2% | 100% | 124% | 110% | 112% | 104%
7 | NC(C(=O)O)C(O)c1ccco1 (stereo not given) | 112% | 101% | 103% | 108% | 114% | 107% | 124% | 117% | 107% | 112%
8 | CCC(=O)Oc1ccc(OC)cc1 | 92.6% | 128% | 108% | 102% | 114% | 101% | 93.1% | 103% |  | 106%
9 | NC(=O)N/N=C\c1ccco1 | 107% | 105% | 109% | 118% | 121% | 102% | 99.6% | 125% |  | 101%
10 | NC(N)=Nc1cc2ccccc2c2ccccc12 | 44.3% | 33.5% | 45.9% | 95.8% | 74.4% | 80.2% | 65.2% |  | 96.4% | 95.1%
11 | O=C1Cc2cc(O)ccc2O1 | 91.8% | 96.1% | 102% | 113% | 118% | 99.8% | 104% | 120% | 119% | 107%
12 | CCCCN(CCCC)CCCO | 113% | 158% | 99.8% | 99.4% | 108% | 110% | 125% | 101% |  | 105%
13 | O=[N+]([O-])c1cccc(N=Nc2ccc(O)cc2O)c1 | 43.1% | 29.6% | 74.3% | 143% | 62.3% | 101% | 83.6% | 62.4% | 72.7% | 88.8%
14 | Cc1cc(Cc2cc(C)c(N)cc2N)c(N)cc1N | 55.2% | 92.8% | 89.7% | 116% | 111% | 82.2% | 87.5% | 94.9% | 93.8% | 95.8%
15 | O=C(O)CCC(=O)OC(C1CO1)C(OC(=O)CCC(=O)O)C1CO1 (stereo not given) | 101% | 90.4% | 95.9% | 93.4% | 107% | 96.8% | 110% |  | 113% | 109%
16 | O/N=C/c1ccc(O)cc1O | 110% | 94.8% | 94.1% | 94.7% | 109% | 103% | 117% | 112% |  | 104%

Row | Compound | growth (SR leukemia) | growth (RPMI-8226 leukemia) | growth (OVCAR-8 ovarian) | growth (OVCAR-5 ovarian) | growth (OVCAR-4 ovarian) | growth (SK-OV-3 ovarian) | growth (IGROV1 ovarian) | growth (OVCAR-3 ovarian) | growth (HS 578T breast) | growth (NCI/ADR-RES ovarian)
17 | NC(CSC(c1ccccc1)(c1ccccc1)c1ccccc1)C(=O)O (stereo not given) | 15.3% | 4.13% (active) | 22.6% | 41.8% | 74.6% | 17% | 63.3% | 15.9% |  | 93%
18 | CCOC(=O)CCCC(=O)OCC | 102% | 113% | 103% | 101% | 101% | 96.7% | 102% | 102% | 96.2% | 106%
19 | Oc1ccc(N=Nc2ccc(Br)cc2)c(O)c1 | -8.8% (active) | -37.3% (active) | 24.1% | 80.7% | 33.7% | 25.7% | -15.3% (active) | -65.2% (active) | 10.4% | -55.4% (active)
20 | Nc1ccc(N=Nc2ccc(O)cc2)c(N)n1 | 80% | 38.1% | 75% | 104% | 59.2% | 97.3% | 89.4% | 73.4% |  | 64.5%
21 | COc1cccc(O)c1O | 29.9% | 89.2% | 86.2% | 101% | 96.3% | 76.9% | 96.4% | 6.36% (active) |  | 85.6%
22 | COCCOC(=O)c1ccc(C(C)C)cc1 | 95.7% | 108% | 103% | 104% | 104% | 82.1% | 104% | 99.5% | 117% | 96%
23 | O=C(Cc1ccccc1)Cc1ccccc1 | 104% | 103% | 89.6% | 95.8% | 97.2% | 99.8% | 104% | 106% | 106% | 110%
24 | CCC/C=C(\C)C(C)(C#N)C(=O)OCC (stereo not given) | 100% | 95.1% | 101% | 110% | 107% | 111% | 107% | 124% |  | 110%
25 | NC(=S)CN1CCOCC1 | 78.2% | 93.7% | 105% | 105% | 121% | 112% | 102% | 111% |  | 105%
26 | CCO/C=C1\SC(=S)N(c2cccc(C)c2)C1=O | 87.9% | 92.4% | 101% | 106% | 100% | 88.7% | 107% |  | 103% | 109%
27 | COS(=O)(=O)c1ccc(Br)cc1 | 135% | 111% | 98.6% | 93.4% | 107% | 104% | 118% | 101% | 114% | 93.7%
28 | O=S(=O)(O)CC(O)CN1CCN(CCO)CC1 (stereo not given) | 92.4% | 96.3% | 98.8% | 117% | 114% | 95.3% | 124% | 108% | 104% | 99.7%
29 | O=C1C=CC(=O)N1c1ccc(I)cc1Cl | 110% | 92.5% | 73.7% | 102% | 99.4% | 109% | 113% | 118% | 109% | 97.9%
30 | Cc1ccc(C(=O)NC2c3ccccc3Oc3ccccc32)cc1 | 26.6% | 78.9% | 48.6% | 80.6% | 64.7% | 48.3% | 50.8% |  | 46.5% | 55%
31 | O=c1cc(-c2ccccc2)oc2c1ccc1ccccc12 | 67.3% | 77.8% | 82.3% | 96% | 93.6% | 88.2% | 94.1% | 107% | 97.8% | 82.6%
32 | CC1(c2ccccc2)NC(=O)NC1=O (stereo not given) | 102% | 105% | 103% | 109% | 115% | 107% | 105% | 121% |  | 114%

From PubChem BioAssay (NCI)
